The structures appear in SMILES notation. Inconclusive results are not listed. Active and inactive are the calls of the source. The calls were made as follows, unless noted: active = hit-call score of the fitted dose curve at least 0.9, where 1 is the maximum; inconclusive = response in the unintended direction; inactive = score below 0.9.

For assay [1], the target named is mouse Estrogen Receptor alpha (Era), Esr1 (gene 13982) (UniProt P19785). The experiment in a line: NVS_NR_mERa: NovaScreen (NVS) Nuclear Receptor Binding Assay for mouse Estrogen Receptor alpha (Era) (AID 2283378).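 Also: hit means loss of bound radioligand signal relative to DMSO.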 In outline: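 Cell-free radioligand binding with extracted mouse Era protein; competitive displacement of radiolabelled ligand, read by filter-based scintillation counting 18 hours after dosing. Loss of signal versus DMSO baseline taken as binding; single screening concentration 25 uM, actives followed in concentration series.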
Chain of mouse Estrogen Receptor alpha (Era), Esr1 (gene 13982) (P19785 whole entry, looked up): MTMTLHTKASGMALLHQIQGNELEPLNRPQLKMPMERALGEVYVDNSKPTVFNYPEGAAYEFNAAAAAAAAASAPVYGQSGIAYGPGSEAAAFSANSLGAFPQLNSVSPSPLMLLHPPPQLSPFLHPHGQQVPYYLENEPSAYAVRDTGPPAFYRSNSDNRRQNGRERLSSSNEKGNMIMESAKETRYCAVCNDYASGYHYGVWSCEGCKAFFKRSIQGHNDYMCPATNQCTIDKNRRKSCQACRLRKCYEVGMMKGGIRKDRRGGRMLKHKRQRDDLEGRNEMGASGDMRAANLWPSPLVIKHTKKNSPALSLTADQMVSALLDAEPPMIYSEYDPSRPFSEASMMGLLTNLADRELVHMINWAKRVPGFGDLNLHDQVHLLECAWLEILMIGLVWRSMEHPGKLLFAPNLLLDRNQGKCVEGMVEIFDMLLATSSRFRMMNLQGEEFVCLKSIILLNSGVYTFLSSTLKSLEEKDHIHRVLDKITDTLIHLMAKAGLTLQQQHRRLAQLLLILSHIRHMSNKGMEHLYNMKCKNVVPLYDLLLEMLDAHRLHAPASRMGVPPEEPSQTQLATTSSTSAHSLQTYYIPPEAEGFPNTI

The target of assay [2] is Agonist Androgen Response Element (ARE), AR (gene 367) (UniProt P10275). The experiment in a line: OT_AR_ARELUC_AG_1440: Odyssey Thera (OT) 24-hour CHO-K1 Luciferase Assay for Agonist Androgen Response Element (ARE) (AID 2283379). The method, boiled down:
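CHO-K1 cells carrying an ARE-driven luciferase reporter were exposed to compounds for 24 h. Luminescence was then read after adding a D-luciferin/ATP mix, and activity was scored as a gain in signal over DMSO vehicle.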

Assay [3] has as its target Estrogen receptor beta (Homo sapiens) (UniProt Q92731). The experiment in a line: OT_ER_ERbERb_1440: Odyssey Thera (OT) 24-hour HEK293T Protein-Complementation Assay for Estrogen Receptor-beta/-beta Homodimer (AID 2283380).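 Also: scored as signal increase over DMSO baseline for both agonists and antagonists.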 In outline:
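HEK293T cells stably expressing ER beta LBD (aa 310-547) homodimer fragment-complementation reporter, dosed 24 h. Cells formaldehyde-fixed, Draq5-stained; gain in nuclear (agonist) or nuclear plus cytoplasmic (antagonist) fluorescence versus DMSO read by laser scanning cytometry.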

Assay [4] concerns the target Estrogen receptor (Homo sapiens) (UniProt P03372). The experiment in a line: OT_ERa_GFPERaERE_0480: Odyssey Thera (OT) 8-hour HeLa Transcription Induction Assay for Estrogen Receptor (AID 2283381; active = hit-call score of the fitted dose curve at least 0.9, where 1 is the maximum; inactive = score below 0.9). The method, boiled down: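 HeLa cells dosed with compound and imaged by fluorescence microscopy at 8 h; GFP induction from an ERE reporter quantified by high-content image analysis and fitted as gain of signal against DMSO baseline.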

Assay [5] shares this target. Description: OT_ERa_GFPERaERE_0120: Odyssey Thera (OT) 2-hour HeLa Transcription Induction Assay for Estrogen Receptor (AID 2283382). In outline: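 HeLa cells were dosed with test chemical and read 2 hours later for GFP-ERα/ERE-linked fluorescent protein induction by fluorescence microscopy. Gain-of-signal was fitted relative to DMSO baseline, quantified by high content image analysis.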

The target in assay [6] is Bile acid receptor (Homo sapiens) (UniProt Q96RI1). Description: OT_FXR_FXRSRC1_1440: Odyssey Thera (OT) 24-hour HEK293T Protein-Complementation Assay for Farnesoid X receptor/SRC-1 Co-activator (AID 2283384). The method, boiled down: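 HEK293T cells were dosed with compound and read 24 h later by fluorescence intensity from protein-fragment complementation reporting FXR/SRC-1 co-activator interaction. Gain of signal was fitted relative to DMSO negative control as baseline.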
Chain of Bile acid receptor (Homo sapiens) (Q96RI1 whole entry, looked up, the tested form may be a part): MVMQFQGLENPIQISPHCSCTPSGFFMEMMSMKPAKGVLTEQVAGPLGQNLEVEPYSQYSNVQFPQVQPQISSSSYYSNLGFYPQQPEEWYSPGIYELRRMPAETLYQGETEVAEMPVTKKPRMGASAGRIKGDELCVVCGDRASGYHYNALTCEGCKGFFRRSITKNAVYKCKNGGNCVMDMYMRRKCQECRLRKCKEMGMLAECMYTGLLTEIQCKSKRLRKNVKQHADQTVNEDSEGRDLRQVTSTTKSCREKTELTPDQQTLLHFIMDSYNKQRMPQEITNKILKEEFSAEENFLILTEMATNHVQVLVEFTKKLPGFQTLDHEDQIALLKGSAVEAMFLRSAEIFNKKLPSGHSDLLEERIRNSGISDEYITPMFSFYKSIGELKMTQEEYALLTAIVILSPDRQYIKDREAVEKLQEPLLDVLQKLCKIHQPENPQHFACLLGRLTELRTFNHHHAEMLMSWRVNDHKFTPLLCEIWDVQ

For assay [7], the target named is Retinoic acid receptor RXR-alpha (Homo sapiens) (UniProt P19793). The experiment in a line: OT_NURR1_NURR1RXRa_1440: Odyssey Thera (OT) 24-hour HEK293T Protein Complementation Assay for Nurr1/retinoid X receptor (RXR) (AID 2283386). In outline: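 HEK293T cells were dosed with compound and read 24 h later by fluorescence intensity in a protein-fragment complementation format, where Nurr1–RXRα interaction reconstitutes a split reporter. Activity was fitted as gain of signal relative to DMSO baseline.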
Chain of Retinoic acid receptor RXR-alpha (Homo sapiens) (P19793 whole entry, looked up, the tested form may be a part): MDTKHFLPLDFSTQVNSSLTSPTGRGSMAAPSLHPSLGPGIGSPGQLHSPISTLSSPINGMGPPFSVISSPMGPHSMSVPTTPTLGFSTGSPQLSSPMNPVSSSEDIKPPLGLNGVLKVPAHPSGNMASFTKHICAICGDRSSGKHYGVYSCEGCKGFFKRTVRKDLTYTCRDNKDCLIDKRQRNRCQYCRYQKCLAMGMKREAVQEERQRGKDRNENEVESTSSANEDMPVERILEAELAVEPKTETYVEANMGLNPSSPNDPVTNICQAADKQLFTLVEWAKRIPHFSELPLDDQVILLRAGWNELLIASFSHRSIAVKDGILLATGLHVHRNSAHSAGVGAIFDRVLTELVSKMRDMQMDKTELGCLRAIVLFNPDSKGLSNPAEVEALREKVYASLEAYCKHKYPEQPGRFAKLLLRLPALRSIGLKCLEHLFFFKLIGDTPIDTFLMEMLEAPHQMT

For assay [8], the target named is Peroxisome proliferator-activated receptor gamma (Homo sapiens) (UniProt P37231). Description: OT_PPARg_PPARgSRC1_0480: Odyssey Thera (OT) 8-hour Protein-Complementation Assay for Peroxisome Proliferator-activated Receptor Gamma / SRC-1 Co-activator (AID 2283387). The method, boiled down: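 HEK293T transiently transfected with PPARg and SRC-1 fused to Venus YFP fragments, compounds 8 h at 37C. Fixed, Draq5-stained cells imaged; nuclear/cytoplasmic 488 nm fluorescence ratio over at least 350 cells per image; gain fitted versus DMSO.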
Chain of Peroxisome proliferator-activated receptor gamma (Homo sapiens) (P37231 whole entry, looked up, the tested form may be a part): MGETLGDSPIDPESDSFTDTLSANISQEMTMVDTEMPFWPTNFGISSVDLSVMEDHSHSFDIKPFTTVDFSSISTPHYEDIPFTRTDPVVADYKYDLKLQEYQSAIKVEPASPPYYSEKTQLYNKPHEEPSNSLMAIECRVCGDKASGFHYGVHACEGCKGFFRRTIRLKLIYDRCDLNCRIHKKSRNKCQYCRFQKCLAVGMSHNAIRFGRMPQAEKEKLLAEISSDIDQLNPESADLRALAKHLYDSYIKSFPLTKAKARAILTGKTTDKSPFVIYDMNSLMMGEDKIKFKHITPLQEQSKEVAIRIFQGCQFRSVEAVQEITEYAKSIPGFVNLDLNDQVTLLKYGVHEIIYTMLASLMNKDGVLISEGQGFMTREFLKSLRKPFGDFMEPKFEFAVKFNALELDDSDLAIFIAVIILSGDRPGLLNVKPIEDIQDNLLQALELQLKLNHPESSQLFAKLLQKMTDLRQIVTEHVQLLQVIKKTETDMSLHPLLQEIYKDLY

For assay [9] the target is unchanged. The experiment in a line: OT_PPARg_PPARgSRC1_1440: Odyssey Thera (OT) 24-hour Protein-Complementation Assay for Peroxisome Proliferator-activated Receptor Gamma/ SRC-1 Co-activator (AID 2283388). In outline:
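HEK293T cells transiently transfected with PPARg and SRC-1 fused via (Gly4Ser)2 linker to split Venus YFP fragments (IFP1/IFP2) were dosed 24 h; fixed, Draq5-stained, imaged at 488/635 nm; nuclear/cytoplasmic fluorescence ratio scored versus DMSO baseline, gain-of-signal.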

Assay [10] concerns the target Bile acid receptor (Homo sapiens) (UniProt Q96RI1). Description: OT_FXR_FXRSRC1_0480: Odyssey Thera (OT) 8-hour HEK293T Protein-Complementation Assay for Farnesoid X receptor/SRC-1 Co-activator (AID 2283383). The method, boiled down:
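HEK293T cells expressing FXR and SRC-1 fused to reporter fragments were dosed with compound for 8 h; fluorescence from the reconstituted reporter marked co-activator recruitment. Gain of signal was fitted against the DMSO baseline.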

Assay [11] in a line: CEETOX_H295R_OHPREG: CeeTox H295R High-throughput Steroidogenesis Assay for OH-Pregnenolone (OHPREG) (AID 2283434; active = hit-call score of the fitted dose curve at least 0.9, where 1 is the maximum; inactive = score below 0.9). The following applies: actives raise or lower the signal. The method, boiled down:
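H295R cells pre-stimulated 48 h with 10 uM forskolin, then exposed 48 h to chemical in 0.1% DMSO. 17alpha-hydroxypregnenolone in medium quantified by MTBE extraction and HPLC-MS/MS; bidirectional fit versus DMSO, viability checked by MTT.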

Assay [12] can be described thus: CEETOX_H295R_OHPROG: CeeTox H295R High-throughput Steroidogenesis Assay for OH-Progesterone (OHPROG) (AID 2283435; active = hit-call score of the fitted dose curve at least 0.9, where 1 is the maximum; inactive = score below 0.9). To be noted: actives raise or lower the signal. The method, boiled down: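 H295R human adrenal cells were prestimulated 48 h with 10 uM forskolin, then exposed 48 h to test chemical (0.1% DMSO final). 17alpha-hydroxyprogesterone in medium was measured by HPLC-MS/MS after MTBE extraction; bidirectional fitting vs DMSO.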

Assay [13] can be described thus: CEETOX_H295R_ESTRADIOL: CeeTox H295R High-throughput Steroidogenesis Assay for Estradiol (AID 2283440; active = hit-call score of the fitted dose curve at least 0.9, where 1 is the maximum; inactive = score below 0.9;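 also: estradiol secreted into medium quantified by LC-MS/MS after dansyl derivatisation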). The following applies: actives raise or lower the signal. In outline: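 H295R adrenocortical cells were prestimulated with 10 uM forskolin for 48 h, then exposed to test chemical in 0.1% DMSO for 48 h. Medium estradiol was extracted with MTBE, dansyl-derivatized and quantified by HPLC-MS/MS; bidirectional fit versus DMSO.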

Assay [14] can be described thus: CEETOX_H295R_ESTRONE: CeeTox H295R High-throughput Steroidogenesis Assay for Estrone (AID 2283441; active = hit-call score of the fitted dose curve at least 0.9, where 1 is the maximum; inactive = score below 0.9;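 also: estrone secreted into medium measured by LC-MS/MS after dansyl derivatization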). To be noted: actives raise or lower the signal. In outline:
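H295R cells; 48 h forskolin (10 uM) prestimulation; 48 h compound exposure, 0.1% DMSO final. Medium estrone: MTBE extraction, dansyl derivatization, HPLC-MS/MS. Bidirectional fit vs DMSO.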

Assay [15] is described as follows: CEETOX_H295R_ANDR: CeeTox H295R High-throughput Steroidogenesis Assay for Androstenedione (ANDR) (AID 2283436; active = hit-call score of the fitted dose curve at least 0.9, where 1 is the maximum; inactive = score below 0.9). To be noted: actives raise or lower the signal. In outline:
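H295R cells, following OECD 456 with minor changes, exposed to chemicals for 48 h. Androstenedione in the medium was quantified by HPLC-MS/MS after MTBE extraction. Fitting was bidirectional versus DMSO; chemicals were diluted until MTT viability was ≥70%.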

Assay [16] can be described thus: CEETOX_H295R_CORTIC: CeeTox H295R High-throughput Steroidogenesis Assay for Corticosterone (CORTIC) (AID 2283437; active = hit-call score of the fitted dose curve at least 0.9, where 1 is the maximum; inactive = score below 0.9;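 also: corticosterone secreted into medium quantified by mass spectrometry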). The following applies: actives raise or lower the signal. In outline: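 H295R adrenal cells prestimulated 48 hours with 10 uM forskolin, then exposed 48 hours to chemical in 0.1% DMSO. Corticosterone in medium measured by HPLC-MS/MS after MTBE extraction; MTT viability in the same wells; bidirectional fit versus DMSO.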

Assay [17] in a line: CEETOX_H295R_CORTISOL: CeeTox H295R High-throughput Steroidogenesis Assay for Cortisol (AID 2283438; active = hit-call score of the fitted dose curve at least 0.9, where 1 is the maximum; inactive = score below 0.9;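 also: cortisol secreted into medium quantified by LC-MS/MS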). The following applies: actives raise or lower the signal. The method, boiled down:
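H295R human adrenal cells were prestimulated 48 h with 10 uM forskolin, then exposed 48 h to test chemical (0.1% DMSO final). Medium cortisol was quantified by HPLC-MS/MS after MTBE extraction; bidirectional fitting relative to DMSO baseline.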

The nature of assay [18]: CEETOX_H295R_DOC: CeeTox H295R High-throughput Steroidogenesis Assay for DOC (AID 2283439; active = hit-call score of the fitted dose curve at least 0.9, where 1 is the maximum; inactive = score below 0.9). The following applies: actives raise or lower the signal. In outline: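 H295R adrenal cells prestimulated 48 h with 10 uM forskolin, then exposed 48 h to test chemical (0.1% DMSO final). Medium 11-deoxycorticosterone extracted with MTBE, quantified by HPLC-MS/MS; bidirectional fit versus DMSO baseline; MTT viability in same wells.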

Chain of Estrogen receptor (Homo sapiens) (P03372 whole entry, looked up): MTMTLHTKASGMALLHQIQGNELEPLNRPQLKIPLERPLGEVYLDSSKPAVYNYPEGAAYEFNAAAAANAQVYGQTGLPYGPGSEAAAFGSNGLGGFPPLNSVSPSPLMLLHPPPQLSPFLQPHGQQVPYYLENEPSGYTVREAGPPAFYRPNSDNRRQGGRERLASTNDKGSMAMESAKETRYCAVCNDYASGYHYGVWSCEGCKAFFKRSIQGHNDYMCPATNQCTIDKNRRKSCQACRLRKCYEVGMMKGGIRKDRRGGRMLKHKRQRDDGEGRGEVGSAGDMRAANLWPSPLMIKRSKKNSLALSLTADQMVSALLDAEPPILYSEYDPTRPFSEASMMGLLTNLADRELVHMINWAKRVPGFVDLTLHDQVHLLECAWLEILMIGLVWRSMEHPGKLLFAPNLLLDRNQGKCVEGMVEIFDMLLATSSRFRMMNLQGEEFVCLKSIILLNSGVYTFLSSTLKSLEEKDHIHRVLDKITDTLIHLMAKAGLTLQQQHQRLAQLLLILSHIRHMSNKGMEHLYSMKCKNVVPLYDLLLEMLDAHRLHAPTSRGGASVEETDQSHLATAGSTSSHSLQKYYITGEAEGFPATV
Chain of Agonist Androgen Response Element (ARE), AR (gene 367) (P10275 whole entry, looked up): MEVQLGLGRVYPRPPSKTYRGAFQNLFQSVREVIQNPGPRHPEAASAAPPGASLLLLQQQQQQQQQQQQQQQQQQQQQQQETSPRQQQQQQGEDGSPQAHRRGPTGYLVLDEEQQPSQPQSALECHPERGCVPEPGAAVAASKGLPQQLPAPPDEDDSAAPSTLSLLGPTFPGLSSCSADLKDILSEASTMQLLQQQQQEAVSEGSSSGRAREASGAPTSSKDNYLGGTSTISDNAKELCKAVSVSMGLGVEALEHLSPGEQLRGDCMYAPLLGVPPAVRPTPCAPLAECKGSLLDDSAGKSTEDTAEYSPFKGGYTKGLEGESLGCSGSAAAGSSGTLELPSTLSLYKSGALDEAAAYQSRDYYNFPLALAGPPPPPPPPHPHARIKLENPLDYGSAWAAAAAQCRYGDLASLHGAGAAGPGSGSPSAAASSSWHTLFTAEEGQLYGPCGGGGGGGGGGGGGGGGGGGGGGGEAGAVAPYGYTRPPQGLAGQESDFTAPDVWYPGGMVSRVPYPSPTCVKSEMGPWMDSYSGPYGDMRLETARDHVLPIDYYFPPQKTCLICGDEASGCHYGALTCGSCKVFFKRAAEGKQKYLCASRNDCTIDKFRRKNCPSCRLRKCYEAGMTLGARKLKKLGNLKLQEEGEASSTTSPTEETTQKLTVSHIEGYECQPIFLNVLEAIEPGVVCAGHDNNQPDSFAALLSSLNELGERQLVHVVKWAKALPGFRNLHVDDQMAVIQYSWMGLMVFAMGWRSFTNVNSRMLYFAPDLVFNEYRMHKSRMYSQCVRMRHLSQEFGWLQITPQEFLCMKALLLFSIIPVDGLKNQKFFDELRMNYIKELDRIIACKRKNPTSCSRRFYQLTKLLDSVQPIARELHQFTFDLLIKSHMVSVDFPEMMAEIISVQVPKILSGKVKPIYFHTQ
Chain of Estrogen receptor beta (Homo sapiens) (Q92731 whole entry, looked up, the tested form may be a part): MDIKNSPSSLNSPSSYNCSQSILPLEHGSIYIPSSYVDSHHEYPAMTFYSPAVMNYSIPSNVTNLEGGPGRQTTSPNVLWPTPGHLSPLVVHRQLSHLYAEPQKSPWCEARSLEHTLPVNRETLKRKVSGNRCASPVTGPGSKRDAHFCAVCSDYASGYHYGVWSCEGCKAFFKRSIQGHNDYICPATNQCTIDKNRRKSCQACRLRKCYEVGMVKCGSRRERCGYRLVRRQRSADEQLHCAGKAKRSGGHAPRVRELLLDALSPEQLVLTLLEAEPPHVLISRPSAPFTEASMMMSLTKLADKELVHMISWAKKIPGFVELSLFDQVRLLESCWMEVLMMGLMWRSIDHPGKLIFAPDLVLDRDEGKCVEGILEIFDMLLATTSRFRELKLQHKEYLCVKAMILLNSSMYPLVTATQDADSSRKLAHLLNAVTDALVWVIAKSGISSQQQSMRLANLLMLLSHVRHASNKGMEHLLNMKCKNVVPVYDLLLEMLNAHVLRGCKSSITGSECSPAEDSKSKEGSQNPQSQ

In the case of `O=S1(=O)OC(c2cc(Br)c(O)c(Br)c2)(c2cc(Br)c(O)c(Br)c2)c2ccccc21`, the compound was classed as inactive in assay [1], in assay [3], in assay [4], in assay [5] and in assay [6]. Further, the AC50 (in general, the concentration giving half of the maximal activity seen) is 0.214 µM (active) in assay [2], 14.4 µM (active) in assay [7], 46.5 µM (active) in [8] and 51.9 µM (active) in assay [9].

Take `CCCSP(=S)(OCC)Oc1ccc(SC)cc1` (stereo unspecified): the compound was classed as inactive in [3], in assay [4], in assay [5], in [6], in assay [9] and in assay [13]. Moreover, the result in assay [14] was inactive. For the same compound, the AC50 is 22.8 µM (active) in assay [10], 14 µM (active) in [11] and 1.41 µM (active) in assay [12].

Take `Oc1c(Br)cc(Br)cc1Br`: the outcome in [1], in assay [3], in [4], in [5], in assay [7] and in assay [9] was inactive. Moreover, the result in assay [13] and in [14] was inactive. Also, in [12], the AC50 is 36 µM (active).

With `Cc1cc(Cl)ccc1OC(C)C(=O)O` (stereo unspecified), the result in assay [3], in [4], in [5] and in [9] was inactive.

Consider `C=CC(Cl)CCl` (stereo unspecified), for which the compound was called inactive in assay [2], in assay [3], in [7] and in [9].

As for `O=CCCl`, the compound was classed as inactive in assay [3], in assay [4], in assay [5] and in assay [9].

`O=S1OC[C@@H]2[C@H](CO1)[C@]1(Cl)C(Cl)=C(Cl)[C@@]2(Cl)C1(Cl)Cl` (stereo partly specified): the outcome in assay [1], in assay [2], in [5], in assay [7], in assay [8] and in assay [9] was inactive. In addition, the call in [16] was inactive. Moreover, the AC50 was 12.6 µM (active) in assay [4]; 43.3 µM (active) in assay [10]; 68.1 µM (active) in [6]; 12.1 µM (active) in assay [11]; 41.2 µM (active) in assay [12]; 50 µM (active) in [15]. The AC50 in [17] is 38.3 µM (active); in [18], 16.3 µM (active).

Regarding `CCC[CH2][Sn]([Cl])([Cl])[CH2]CCC`, the compound was classed as inactive in assay [1], in [3], in assay [8], in [9], in assay [11] and in [12]. Moreover, the compound was classed as inactive in assay [16], in [17], in assay [18], in assay [13] and in assay [14]. Moreover, the figures for the AC50 in [4] and in assay [5] were 1.76 µM (active) and 3.3 µM (active), respectively.

For the compound `O=C(NC(=O)c1c(F)cccc1F)Nc1ccc(Cl)cc1`, the outcome in [3], in assay [4], in [5], in assay [10], in assay [6] and in assay [7] was inactive. The compound was called inactive in assay [8] and in [9].

In the case of `O=C(NC(=O)c1c(F)cccc1F)Nc1cc(Cl)c(OC(F)(F)C(F)C(F)(F)F)cc1Cl` (stereo unspecified), the compound was classed as inactive in assay [2], in [3], in assay [4], in [5] and in assay [9]. The results for the AC50 in assay [10], in assay [6] and in assay [7] were 50 µM (active), 43.7 µM (active) and 50 µM (active), respectively.

Take `O=C(CCl)Nc1ccccc1`: the result in assay [1], in [2], in [3], in assay [5], in [10] and in assay [9] was inactive. Also, the concentration at half-maximal activity (AC50) in assay [4] is 84.8 µM (active).

With `CCOCn1c(-c2ccc(Cl)cc2)c(C#N)c(Br)c1C(F)(F)F`, the compound was classed as inactive in assay [1], in [4], in [5], in assay [9], in assay [16] and in [18]. The concentration at half-maximal activity (AC50) in [3] is 12.6 µM (active); in [10] it was 12.3 µM (active); in assay [6] it was 3.05 µM (active); in assay [7], 25.2 µM (active); in assay [11], 6.2 µM (active); in assay [12], 13.2 µM (active). The half-maximal activity concentration (AC50) in assay [17] is 7.15 µM (active); in assay [13], 4.19 µM (active); in assay [14], 5.33 µM (active).

(Values after PubChem BioAssay (EPA / NIEHS).)
